Bioassay records from PubChem BioAssay.
SKKanGAS inh: S. pyogenes SKKanGAS growth inhibitors in kanamycin, primary screen, streptokinase expression inhibitor project, SKKanGAS strain, BacTiter-Glo luminescence; 6 h; inhibition, % at 7.5 µM; 300,000 compounds, 1.3% hits; AID 1662, 2009;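 active = mean replicate score, as percent of positive control median, at least 50; inconclusive = mean below 50 but one replicate at or above 50; inactive = mean and every replicate below 50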;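 note: strain carries kanamycin resistance gene driven by streptokinase promoter and grows in 40 µg/ml kanamycin; loss of luminescence reflects streptokinase promoter inhibition or plain growth inhibition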
PfHsp90 set2: growth inhibition of PfHsp90-expressing yeast, primary screen, antimalarial PfHsp90 inhibitor project, S. cerevisiae, BacTiter-Glo luminescence, single point, set 2 | BacTiter-Glo ATP, 48 h; yeast lacking PDR1 and PDR3 efflux regulators | inhibition, % at 9.4 µM | 310,000 compounds, 0.32% hits;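 active = every replicate shows inhibition above about 80%, whatever the replicate mean, limit read from the data; inconclusive = mean inhibition reaches the set limit but some replicate falls short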
tim10-1 inh: growth inhibitors of tim10-1 mutant yeast, primary screen, luminescence, uHTS. S. cerevisiae tim10-1 ts strain growth, BacTiter-Glo, 24 h. 330,000 compounds, 2.2% hits. inhibition, % at 20 µM;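 active = inhibition of at least 40%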;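 note: mutant grown at 25 °C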
tim23-1 inh: growth inhibitors of tim23-1 mutant yeast, primary screen, luminescence, uHTS | S. cerevisiae tim23-1 growth, BacTiter-Glo luminescence, 24 h | inhibition, % at 20 µM | 330,000 compounds, 1.3% hits | AID 463212, 2010;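 active = growth inhibition of the mutant yeast at or above 50%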;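 note: temperature-sensitive mutant grown at 25 °C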
TIM10 inh: growth inhibitors of isogenic TIM10 control yeast, primary screen, counter-screen for tim10-1 yeast inhibitor project, luminescence, uHTS. 330,000 compounds, 1.4% hits. AID 463195, 2010. S. cerevisiae TIM10 strain growth, BacTiter-Glo luminescence, 24 h. inhibition, % at 10 µM;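 active = inhibition of 40% or more at the single tested concentration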;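 note: wild-type TIM10 isogenic control strain grown at permissive 25 °C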
tim23-1 conf: tim23-1 mutant yeast growth inhibitors, confirmation, luminescence, single concentration. shares compounds with tim23-1 inh. S. cerevisiae tim23-1 growth, BacTiter-Glo luminescence, 24 h. inhibition, % at 20 µM. 4,400 compounds, 83% hits;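 active = inhibition above about 39% in either of two replicate wells at 20 µM, limit read from the data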;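 note: temperature-sensitive tim23-1 mutant grown at 25 °C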
Hits are given with their value; . = inactive; ? = inconclusive; / = no result shown. In the library only some 4.4% were active in any assay of this set; here they are far more common.

SMILES	SKKanGAS inh	PfHsp90 set2	tim10-1 inh	tim23-1 inh	TIM10 inh	tim23-1 conf
Cc1cc(N2CCCC2)nc(N2C3CCC2CC(O)(c2ccc(F)cc2)C3)n1 (stereo unspecified)	.	/	.	.	.	/
COc1cccc2[nH]c(C(=O)NCc3ccccc3)cc12	.	.	.	.	.	/
CC1Oc2cc3oc4c(O)c(O)ccc4c(=O)c3c(O)c2C1(C)C (stereo unspecified)	53	104	.	69	.	70
CCC(=O)NC(C)c1cc(Cl)c2cccnc2c1O (stereo unspecified)	/	.	.	55	.	58
Cc1cc(C)cc(NC(=S)NC(=O)C2CC2)c1	.	.	.	54	.	.
CCCN1C(=O)C(Cc2nc3ccccc3c(=O)n2-c2ccccc2)c2ccccc21 (stereo unspecified)	.	.	.	51	.	49
CC[C@@H](C)[C@@H](C(=O)N1CCN(C(=O)OC(C)(C)C)CC1)n1cc(CCCCNC(=O)OC(C)(C)C)nn1	.	.	.	.	.	/
S=C(NCc1ccco1)Nc1ccc(Cl)cc1	.	.	.	.	.	/
O=C(c1cccnc1)C1Cc2ccccc2C1=O (stereo unspecified)	.	.	.	54	.	52
Cc1ccc(C(=O)N/N=C/c2cc(Br)ccc2O)cn1	69	.	.	63	.	52
N#Cc1c(N)c(C(=O)c2ccccc2)n2ccccc12	.	.	.	.	.	/
CCOC(=O)c1cccc2c1-c1ccccc1/C2=N/O	.	.	.	71.5	.	54.1
CCOc1ccc(-c2cccc(NC(=O)c3ccco3)c2)nn1	.	.	.	54	.	.
CC(C)(C)C(=O)/C=c1\[nH]c(=O)/c(=C\c2ccc(F)cc2)s1	.	.	.	52.1	.	50.7
Cc1cccc(C(=O)OCC(=O)NC23CC4CC(CC(C4)C2)C3)c1O	/	.	.	56.1	.	55.8
NCCCCc1ccc2ccc3cccc4ccc1c2c34	/	.	.	50	.	.
Cc1cc(C)c(CN2CCN(C(=O)Cn3cnc(C(=O)Nc4ccc(C)c(C)c4)n3)CC2)c(C)c1	/	.	.	.	.	/
COc1ccc(C(=O)CC(=O)c2ccccc2O)cc1	.	.	.	50	.	52
CC[n+]1c(/C=C/Nc2ccccc2)sc2ccccc21	.	.	.	.	.	/
Oc1ccc(-c2csc(Nc3ccccn3)n2)c(O)c1	.	.	.	72.5	.	53.9
O=c1c2cn[nH]c2nc(SCc2c(F)cccc2F)n1-c1ccc(Cl)cc1	59.0	.	.	51.7	.	54.0
CCN(c1ccccc1)S(=O)(=O)c1nnc(NC(=O)c2ccccc2OC)s1	.	.	.	.	.	/
O=C(CCCN1C(=O)/C(=C/c2ccccc2)SC1=S)Nc1cccc(O)c1	.	.	.	50.2	.	50.0
CC(Oc1ccc2c3c(c(=O)oc2c1)CCC3)C(=O)NCCCn1ccnc1 (stereo unspecified)	.	.	.	.	.	/
Cc1ccccc1CSc1nsc(N)n1	.	/	.	52	.	50
SMILES	SKKanGAS inh	PfHsp90 set2	tim10-1 inh	tim23-1 inh	TIM10 inh	tim23-1 conf
COC(=O)c1c(N)sc(Cc2ccccc2)c1C	.	.	.	.	.	/
O=C(Nc1cc(Cl)ccc1O)C1CC(c2ccccc2Cl)=NO1 (stereo unspecified)	.	.	.	52	.	73
COc1ccc(/C=C2\SC(=Nc3ccccc3OC)NC2=O)cc1	.	.	.	53.2	.	60.0
Cc1ccc(-c2nnc(OCc3nc4ccccc4n3C)c3ccccc23)cc1	.	.	.	52.1	.	50.5
Oc1c(Cl)cc(Cl)cc1C=Nc1ccc(Br)cc1	.	.	.	74	.	72
C/C(=N/NC(=O)c1ccccn1)c1ccncc1	.	.	.	.	.	/
COc1ccc2cc3cc(C(=O)N4CCCCC4C)oc3nc2c1 (stereo unspecified)	.	.	.	50	.	59
COc1cccc(C(=O)N[C@@H](C)C(=O)N2CCC3(CC2)NCCc2[nH]cnc23)c1	.	.	.	.	.	/
O=C1NN=C(c2ccc(Cl)cc2)CC1c1cccc(Br)c1 (stereo unspecified)	.	.	.	53	.	59
Cc1csc2nc(O)c(C(=O)NCCCc3ccccc3)c(=O)n12	.	.	.	73	.	53
S=c1[nH]nc(C2CCCCC2)n1/N=C/c1ccc(Br)cc1	.	.	.	.	.	/
Cc1c(OCc2ccccc2)c(=O)ccn1Cc1ccccc1	.	.	.	.	.	/
O=Cc1cn(CCOc2ccccc2F)c2ccccc12	.	.	.	51	.	38
N#CC(C(=O)Nc1cccc(Cl)c1)=C1Nc2ccccc2N1	.	.	.	.	.	/
COc1ccccc1CN(C)C(=O)CN1CCN(S(=O)(=O)c2ccc3c(c2)OCCCO3)CC1	/	.	.	.	.	/
CC(NC(=O)c1ccco1)C(=O)N1CCN(C(c2ccccc2)c2ccccc2)CC1 (stereo unspecified)	.	.	.	.	.	/
CCCCNc1c(-c2ccc(OC)c(SC(C)CC)c2)nc2cc(C)ccn12 (stereo unspecified)	/	.	.	55	.	51
CCC(C)Sc1cccc(-c2nc3cnccn3c2NC2CCCCC2)c1 (stereo unspecified)	/	.	.	.	.	41
O=C(Nc1ccc(N2CCN(C(=O)c3cccs3)CC2)cc1)c1ccc(F)cc1	.	.	.	.	.	/
CCOc1ccc(OCCSc2nc3ccccc3[nH]2)cc1	.	.	.	60.1	.	.
COc1ccc(Nc2nccc(OC)c2C#N)cc1	.	.	.	.	.	/
CCN1CCN(C(=S)NC(=O)/C=C/c2cccs2)CC1	.	.	.	.	.	/
Cc1ccc2nc3cc([N+](=O)[O-])cc([N+](=O)[O-])c3cc2c1	/	.	/	/	/	/
Cc1cc(C)c2c(c1)OC(=O)CC2c1ccccc1C (stereo unspecified)	/	.	.	54	.	.
c1cncc(CNc2ncnc3sc4c(c23)CCCC4)c1	.	.	.	.	.	/
SMILES	SKKanGAS inh	PfHsp90 set2	tim10-1 inh	tim23-1 inh	TIM10 inh	tim23-1 conf
CCN(CC)c1ccc(/C=N/Nc2ccc(C)cc2)c(O)c1	/	.	/	/	/	/
CCOC(=O)N/N=C/c1ccc(N(CC)CC)cc1O	.	.	.	60	.	72
CCCCc1c(C)nc2ccc(C)cc2c1SCCC(=O)O	.	.	.	55.4	.	.
C=CCC1Cc2c(Br)cccc2C(CC=C)N1 (stereo unspecified)	.	.	.	53	.	46
O=C(/C=C/c1ccccc1Cl)N(c1ccccn1)C1CCCCC1	.	.	.	.	.	/
CC(=C/c1ccccc1)/C=N/n1c(C)n[nH]c1=S	.	.	.	.	.	/
NC(=O)CN1C(=O)C(O)(CC(=O)/C=C\c2ccc3c(c2)OCO3)c2ccccc21 (stereo unspecified)	.	.	.	.	.	/
CC(=O)Nc1ccc(C(=O)N/N=C/c2ccccc2OCc2ccccc2)cc1	.	.	.	.	.	/
